From PubChem BioAssay
Values without a mark were called inactive. For part of these data: Results with a measured potency or affinity are listed apart. The source made the active and inactive calls. Unless noted, how the calls were made is not given here.

How the values were obtained:
[1] = antimalarial activity against Dd2 strain (AID 2302;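 active means growth inhibition above 50% at the single 2 µM test dose, taken to imply half-maximal potency below 2 µM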;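 further: 0% = DMSO untreated growth and 100% = chloroquine plus artemisinin killed control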); details: P. falciparum Dd2 in RBCs, LDH growth readout, 72 h; at 2 µM; active compounds read high
[2] = human hepatoma cell viability loss – ATP luminescence, cytotoxicity control for P. falciparum antimalarial project, primary screen (AID 2303;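 active means inhibition above 50%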;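 further: 0% = DMSO wells and 100% = digitonin-killed cells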); details: HepG2 viability, 24-48 h, at 10 µM, active compounds read high
[3] = target: L-lactate dehydrogenase (Plasmodium falciparum (isolate CDC / Honduras)) (UniProt Q27743); assay: PfLDH activity inhibition – cell lysate, 3D7 strain, counter-screen for P. falciparum growth inhibition project (AID 2304);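 further: 0% = vehicle and 100% = reference inhibitor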; details: P. falciparum 3D7 crude extract, LDH APAD/NBT absorbance; at 2 µM; active compounds read high
[4] = inhibition of 3D7 malaria parasite growth – strain 3D7 (AID 2306);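 further: 0% = DMSO wells and 100% = chloroquine plus artemisinin control wells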; details: P. falciparum 3D7 erythrocytic growth, LDH absorbance, 72 h; at 2 µM; active compounds read high
[5] = target: Calcium-dependent protein kinase 1 (Plasmodium falciparum (isolate 3D7)) (UniProt P62344); assay: PfCDPK1 kinase inhibitors, biochemical, TCAMS library (AID 1159585; cut-off not given, nearly all actives have IC50 up to about 0.98 µM;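 further: inhibitors leave more ATP so luminescence rises with inhibition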); details: recombinant PfCDPK1, Kinase-Glo ATP depletion luminescence
[6] = target: Plasmodium falciparum protein kinase 6 (PK6, PF3D7_1337100) (UniProt Q8IDW1); assay: PfPK6 kinase inhibitors, biochemical, TCAMS library (AID 1159586); details: recombinant PfPK6, Kinase-Glo ATP depletion luminescence
[7] = target: Protein kinase 7 (PK7), Plasmodium falciparum 3D7 (PF3D7_0213400) (UniProt Q7YTF7); assay: inhibition of Plasmodium PK7 catalytic activity – biochemical, TCAMS antimalarial set, Kinase-Glo luminescence (AID 1159587); details: recombinant PfPK7, Kinase-Glo ATP depletion luminescence
[8] = target: Calcium-dependent protein kinase 4 (Plasmodium falciparum (isolate 3D7)) (UniProt Q8IBS5); assay: PfCDPK4 kinase inhibitors, biochemical, TCAMS library (AID 1159588; cut-off not given, nearly all actives have IC50 up to about 0.91 µM); details: recombinant PfCDPK4, Kinase-Glo ATP depletion luminescence
Chain of Calcium-dependent protein kinase 4 (Plasmodium falciparum (isolate 3D7)) (Q8IBS5 whole entry, looked up): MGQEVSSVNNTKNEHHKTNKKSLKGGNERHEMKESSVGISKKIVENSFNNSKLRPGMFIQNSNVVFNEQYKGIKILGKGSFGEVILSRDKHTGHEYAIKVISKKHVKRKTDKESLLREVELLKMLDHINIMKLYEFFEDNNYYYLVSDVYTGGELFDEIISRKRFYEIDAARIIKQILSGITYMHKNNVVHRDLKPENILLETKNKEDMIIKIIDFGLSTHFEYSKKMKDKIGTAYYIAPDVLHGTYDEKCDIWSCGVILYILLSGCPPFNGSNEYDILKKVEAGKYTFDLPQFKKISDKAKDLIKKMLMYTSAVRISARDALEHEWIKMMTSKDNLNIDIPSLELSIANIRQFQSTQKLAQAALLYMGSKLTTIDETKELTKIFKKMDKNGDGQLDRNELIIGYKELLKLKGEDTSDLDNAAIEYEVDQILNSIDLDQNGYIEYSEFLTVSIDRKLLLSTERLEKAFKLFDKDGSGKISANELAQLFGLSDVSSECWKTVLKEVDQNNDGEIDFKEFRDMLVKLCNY

Chain of Calcium-dependent protein kinase 1 (Plasmodium falciparum (isolate 3D7)) (P62344 whole entry, looked up): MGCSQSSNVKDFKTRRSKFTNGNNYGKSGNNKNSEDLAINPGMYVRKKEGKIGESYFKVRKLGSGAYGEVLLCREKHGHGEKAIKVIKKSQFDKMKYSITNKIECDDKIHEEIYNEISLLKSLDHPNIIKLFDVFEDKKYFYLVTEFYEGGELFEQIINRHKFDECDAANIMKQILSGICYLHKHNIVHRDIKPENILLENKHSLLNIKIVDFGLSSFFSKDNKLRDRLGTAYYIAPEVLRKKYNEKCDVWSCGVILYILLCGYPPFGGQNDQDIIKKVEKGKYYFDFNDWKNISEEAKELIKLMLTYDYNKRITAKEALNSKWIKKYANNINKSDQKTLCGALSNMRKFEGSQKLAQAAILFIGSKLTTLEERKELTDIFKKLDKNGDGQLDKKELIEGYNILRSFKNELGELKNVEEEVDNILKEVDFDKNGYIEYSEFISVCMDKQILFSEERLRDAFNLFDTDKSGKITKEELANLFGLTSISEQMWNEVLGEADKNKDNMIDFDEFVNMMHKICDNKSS
Chain of Plasmodium falciparum protein kinase 6 (PK6, PF3D7_1337100) (Q8IDW1 1-305): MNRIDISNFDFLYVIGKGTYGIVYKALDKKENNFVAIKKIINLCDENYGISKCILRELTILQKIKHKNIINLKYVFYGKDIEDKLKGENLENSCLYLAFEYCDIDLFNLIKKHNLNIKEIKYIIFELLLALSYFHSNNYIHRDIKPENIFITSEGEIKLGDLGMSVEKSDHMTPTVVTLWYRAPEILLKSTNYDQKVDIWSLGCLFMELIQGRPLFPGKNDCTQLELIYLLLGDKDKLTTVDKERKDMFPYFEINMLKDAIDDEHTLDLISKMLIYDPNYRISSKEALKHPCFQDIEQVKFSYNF
Chain of Protein kinase 7 (PK7), Plasmodium falciparum 3D7 (PF3D7_0213400) (Q7YTF7 1-343): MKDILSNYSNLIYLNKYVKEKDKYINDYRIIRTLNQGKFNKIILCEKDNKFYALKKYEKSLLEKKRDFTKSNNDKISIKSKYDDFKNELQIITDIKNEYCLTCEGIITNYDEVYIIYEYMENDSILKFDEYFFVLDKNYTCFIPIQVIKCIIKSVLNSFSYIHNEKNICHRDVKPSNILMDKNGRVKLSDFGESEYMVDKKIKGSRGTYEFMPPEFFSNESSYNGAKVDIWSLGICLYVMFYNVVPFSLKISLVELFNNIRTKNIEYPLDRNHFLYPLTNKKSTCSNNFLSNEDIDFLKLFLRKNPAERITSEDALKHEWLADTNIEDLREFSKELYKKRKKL
Chain of L-lactate dehydrogenase (Plasmodium falciparum (isolate CDC / Honduras)) (Q27743 whole entry, looked up): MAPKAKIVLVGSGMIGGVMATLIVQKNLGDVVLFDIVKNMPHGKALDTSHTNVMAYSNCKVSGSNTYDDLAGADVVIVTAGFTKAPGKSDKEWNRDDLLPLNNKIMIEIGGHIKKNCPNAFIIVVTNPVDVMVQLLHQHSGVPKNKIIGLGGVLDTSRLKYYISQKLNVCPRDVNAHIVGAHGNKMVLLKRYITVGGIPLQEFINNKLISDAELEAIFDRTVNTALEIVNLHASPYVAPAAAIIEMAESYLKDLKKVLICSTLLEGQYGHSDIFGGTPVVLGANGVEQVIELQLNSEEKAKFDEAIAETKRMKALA

| Compound | growth inhibition [1] | inhibition [2] | inhibition [3] [%] | growth inhibition [4] | outcome [5] | outcome [6] | outcome [7] | outcome [8] |
| --- | --- | --- | --- | --- | --- | --- | --- | --- |
| CCN1CCC(N(Cc2ccc(-c3ccc(C(F)(F)F)cc3)cc2)C(=O)Cn2c(CCc3cccc(F)c3F)cc(=O)c3c2CCC3)CC1 | 85% (active) | 49% | -1 | 89% (active) | inactive | inactive | inactive | inactive |
| O=C(/C=C/c1ccc(Cl)c(Cl)c1)NCCCCCN1CCC(C(=O)Nc2ccc(Cl)c(Cl)c2)CC1 | 0% | 73% (active) | -2 | 98% (active) | inactive | inactive | inactive | inactive |
| CS(=O)(=O)c1cc2c(Nc3ccc(N4CCOCC4)cc3)c(C(N)=O)cnc2cc1Br | 89% (active) | -18% | -2 | 101% (active) | inactive | inactive | inactive | inactive |
| CC(C)CNCc1ccc(-c2ccc(CNC3CCN(Cc4ccccc4)CC3)cc2)cc1 | 96% (active) | 16% | 4 | 100% (active) | inactive | inactive | inactive | inactive |
| O=C(NC1CCCCCC1)C1CCCN(C(=O)c2ccc(O)c(-c3ccc(Cl)c(Cl)c3)c2)C1 (configuration not stated) | 21% | 5% | -2 | 98% (active) | inactive | inactive | inactive | inactive |
| O=S(=O)(Nc1cc2c(cc1O)CCN(C1CCC1)CC2)c1ccc(Oc2ccc(F)cc2)cc1 | 52% (active) | 20% | 0 | 99% (active) | inactive | inactive | inactive | inactive |
| CN1CCN=C1c1ccc(NC(=O)Nc2ccc(C3=NCCN3C)cc2)cc1 | 69% (active) | 7% | -1 | 85% (active) | inactive | inactive | inactive | inactive |
| O=C(Nc1ccc(-c2cccc(-c3nc4ccccc4[nH]3)c2)cc1)Nc1ccc(Cl)c(Cl)c1 | 80% (active) | 61% (active) | -2 | 101% (active) | inactive | inactive | inactive | inactive |
| CS(=O)(=O)c1ccc(CNCc2ccc(-c3ccc(-c4nc5ccc(F)cc5[nH]4)s3)cc2)cc1 | 97% (active) | 22% | 0 | 102% (active) | inactive | inactive | inactive | inactive |
| Cn1c(Nc2cc(C(C)(C)C)on2)nc2cc(Nc3ccnc(Nc4ccc(CS(C)(=O)=O)cc4)n3)ccc21 | 68% (active) | 37% | -1 | 101% (active) | inactive | inactive | inactive | inactive |
| NCC1CCCN1Cc1ccc(-c2cccc(-c3nc4ccc(C(F)(F)F)cc4[nH]3)c2)cc1 (configuration not stated) | 97% (active) | 24% | 1 | 99% (active) | inactive | inactive | inactive | inactive |
| CC(C)(CNC(=O)[C@@H]1CCCN(CCOc2ccc(Cl)cc2)C1)c1nc(-c2ccc(Cl)c(O)c2)c(-c2ccncc2)[nH]1 | 57% (active) | 58% (active) | -7 | 92% (active) | inactive | inactive | inactive | inactive |
| c1ccc(CNc2cc(-c3ccccn3)nc(-c3ccccn3)n2)cc1 | 89% (active) | 88% (active) | -2 | 84% (active) | inactive | inactive | inactive | inactive |
| Cc1cnc(NC(=O)c2cn(-c3ccccc3)nc2-c2cccs2)s1 | 1% | -5% | -1 | 91% (active) | inactive | inactive | inactive | inactive |
| COCCNCc1cccc(-c2ccc(CNC3CCN(Cc4ccccc4)CC3)cc2)c1 | 97% (active) | 34% | -7 | 100% (active) | inactive | inactive | inactive | inactive |
| O=C(Nc1cccc(CN2CCCN(Cc3cccc(O)c3)CC2)c1)c1ccc(-c2ccccc2)cc1 | 66% (active) | 28% | 3 | 101% (active) | inactive | inactive | inactive | inactive |
| CC(O)C1CCCCN1C(=O)c1ccc(-c2ccc(-c3nc4ccc(F)cc4[nH]3)cc2)cc1 (configuration not stated) | 99% (active) | 43% | -3 | 101% (active) | inactive | inactive | inactive | inactive |
| COc1ccc(CN2C(=S)N(Cc3ccccc3)C(=O)C2CC(=O)Nc2ccccc2)cc1OC (configuration not stated) | 73% (active) | 6% | -2 | 96% (active) | inactive | inactive | inactive | inactive |
| CC(CCCCCC(=O)Nc1ccc(CC(C)NCCc2cccc(Cl)c2)cc1)NCCc1cccc(Cl)c1 (configuration not stated) | 37% | 99% (active) | 1 | 91% (active) | inactive | inactive | inactive | inactive |
| Clc1ccc(Nc2nc(-c3ccccn3)cs2)nc1 | 90% (active) | 36% | -1 | 95% (active) | inactive | inactive | inactive | inactive |

| Compound | growth inhibition [1] | inhibition [2] | inhibition [3] [%] | growth inhibition [4] | outcome [5] | outcome [6] | outcome [7] | outcome [8] |
| --- | --- | --- | --- | --- | --- | --- | --- | --- |
| COc1cc(NCCCNCc2cn(Cc3cc(Br)cc(Br)c3)c3ccccc23)nc2ccccc12 | 85% (active) | 99% (active) | 4 | 100% (active) | inactive | inactive | inactive | inactive |
| Cc1cc(C)c(NC(=O)NC2CCN(CCCCCNC(=O)/C=C/c3ccc(Cl)c(Cl)c3)CC2)c(C)c1 | 17% | 30% | 2 | 103% (active) | inactive | inactive | inactive | inactive |
| O=C(Nc1cccc(-c2csc(-c3nc4ccccc4[nH]3)c2)c1)c1cc(=O)c2ccccc2[nH]1 | 39% | 41% | -2 | 98% (active) | inactive | inactive | inactive | inactive |
| Cn1nccc1C(=O)NCCNCc1cccc(-c2ccc(-c3nc4ccc(C(F)(F)F)cc4[nH]3)cc2)c1 | 98% (active) | 51% (active) | -1 | 102% (active) | inactive | inactive | inactive | inactive |
| CCn1c(SCC(=O)Nc2cc(C(F)(F)F)ccc2Cl)nc2ccccc2c1=O | 95% (active) | 8% | 3 | 93% (active) | inactive | inactive | inactive | inactive |
| Fc1ccc2c(NN=Cc3ccccc3F)ccnc2c1 | 99% (active) | 10% | -1 | 101% (active) | inactive | inactive | inactive | inactive |
| FC(F)(F)c1cccc(CNCC2CCN(Cc3ccc4c(c3)OCO4)CC2)c1 | 19% | 21% | 1 | 100% (active) | inactive | inactive | inactive | inactive |
| CN(C)CCCNc1ccnc2cc(Cl)ccc12 | 100% (active) | 10% | 4 | 100% (active) | inactive | inactive | inactive | inactive |
| OC(CNCCc1ccccc1)Cn1c2ccc(Cl)cc2c2cc(Cl)ccc21 (configuration not stated) | 96% (active) | 53% (active) | 8 | 98% (active) | inactive | inactive | inactive | inactive |
| COc1ccc2ncc(F)c([C@@H](O)CN3CCC(NCc4cc5c(cn4)OCS5)CC3)c2c1 | 98% (active) | 16% | -2 | 103% (active) | inactive | inactive | inactive | inactive |
| CC1(C)N=C(N)NC(Nc2ccc(F)c(F)c2)=N1 | 1% | 59% (active) | -10 | 91% (active) | inactive | inactive | inactive | inactive |
| CN(C)S(=O)(=O)c1ccc(N2C(=O)[C@@H]3[C@H](C2=O)[C@@]2(c4ccccc4)C(=O)[C@]3(c3ccccc3)C(c3ccccc3)=C2c2ccccc2)cc1 | 63% (active) | -10% | 3 | 92% (active) | inactive | inactive | inactive | inactive |
| CC(C)CCN1CCCN(Cc2ccc(C(=O)NCc3ccc(Cl)cc3)cc2)CC1 | -4% | 16% | 1 | 84% (active) | inactive | inactive | inactive | inactive |
| NC(=O)c1ccccc1OCC(=O)Nc1cccc(-c2ccc(-c3nc4ccc(C(F)(F)F)cc4[nH]3)cc2)c1 | 17% | 58% (active) | -2 | 92% (active) | inactive | inactive | inactive | inactive |
| O=C(Cn1c(SCc2cccc(F)c2F)cc(=O)c2ccccc21)N(CCn1ccnc1)Cc1ccc(-c2ccc(C(F)(F)F)cc2)cc1 | 94% (active) | 20% | -2 | 100% (active) | inactive | inactive | inactive | inactive |
| O=C(NCCCCN1CCC(c2ccc3c(c2OCC2CC2)CCCC3)CC1)c1ccc(NC(=O)c2ccc(Cl)cc2)cc1 | 93% (active) | 23% | -4 | 101% (active) | inactive | inactive | inactive | inactive |
| CN1CCN(c2ccc(Nc3c(C(N)=O)cnc4cc(-c5ccoc5)ccc34)cc2)CC1 | 99% (active) | 14% | -3 | 101% (active) | inactive | inactive | inactive | inactive |
| Cc1ccc(-c2ccc(NC(=O)N3CCc4cc(Br)c(N5CCN(C)CC5)cc43)cc2)cn1 | 16% | 86% (active) | -3 | 80% (active) | inactive | inactive | inactive | inactive |
| Cc1[nH]nc2cc(Nc3ccnc(Nc4cccc(CN5CCOCC5)c4)n3)ccc12 | -10% | 33% | -8 | 83% (active) | inactive | inactive | inactive | inactive |
